A selection: hits, their analogues and other compounds. The true share with any hit is near 6.7%.
T cruzi growth-1: T. cruzi proliferation inhibition; T. cruzi beta-gal in NIH3T3, GalScreen luminescence, 90 h; inhibition, % at 8.34 µM; actives 5.9% (n = 77,000); AID 624255;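 active = mean inhibition above about 93%, with at least 55% of replicates each passing it, limit read from the data, passing the limit was not always enough; inconclusive = only one of those two conditions holds; inactive = neither condition holds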
Pf Dd2 growth: P. falciparum Dd2 growth inhibition; AID 1159554; SYBR Green, 72 h; stronger effect = lower value; activity change, % at 10 µM; actives 2.3% (n = 94,000); in the data active = activity change below about -80%; inconclusive = no clear call, values can overlap the other calls
C diff HTS: inhibitors of Clostridium difficile growth | actives 0.25% (n = 86,000) | Clostridium difficile clinical isolate growth, OD600, 24 h; stronger effect = lower value | growth activity, negative = inhibition, % at 16 µg/mL (by protocol);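 active = mean growth activity at or below -80% and every replicate also at or below -80%; inconclusive = mean at or below -80% but some replicate above -80%; inactive = mean growth activity above -80%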;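 also: 0% = DMSO wells and -100% = levofloxacin 16 µg/mL wells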
T cruzi growth-2: Trypanosoma cruzi proliferation inhibition | shares compounds with T cruzi growth-1 | T. cruzi beta-gal in NIH3T3, GalScreen luminescence, 90 h | inhibition, % at 8.35 µM | actives 72% (n = 5,600);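 active = mean replicate inhibition above about 95% and at least 55% of replicates individually reaching it, limit read from the data; inconclusive = only one of the two criteria is met; inactive = neither criterion is met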
T cruzi growth-3: Trypanosoma cruzi proliferation inhibition | shares compounds with T cruzi growth-1 | T. cruzi beta-gal in NIH3T3, GalScreen luminescence, 90 h | inhibition, % at 2.09 µM | actives 21% (n = 5,600);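 active = mean inhibition above about 95%, with at least 55% of replicates also reaching it, limit read from the data; inconclusive = meets just one of the two conditions; inactive = meets neither condition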;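 also: plate controls were neutral control median for no effect and positive control median for full effect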
3T3 cytotox: cytotoxicity in mouse NIH/3T3 fibroblasts; cytotoxicity (signal decrease), % at 8.35 µM; shares compounds with T cruzi growth-1; NIH/3T3 viability, CellTiter-Glo ATP luminescence, 90 h; actives 14% (n = 5,600);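 active = mean signal decrease across replicates above about 35% based on untreated-well scatter, with enough replicates individually passing, limit read from the data; inconclusive = no rule stated though some were filed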;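 also: 0% = median of neutral control wells and 100% = median of positive control wells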
3T3 cytotox 2: kills mouse NIH/3T3 fibroblasts. shares compounds with T cruzi growth-1. NIH/3T3 viability, CellTiter-Glo ATP luminescence, 90 h. inhibition, % at 24.9 µM. actives 56% (n = 5,600). AID 651744;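 active = mean loss of cell viability signal at or above a set limit, and enough replicates individually reaching it; inconclusive = meets only the mean limit or only the replicate share; inactive = meets neither condition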;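 also: 0% = median of neutral control wells and 100% = median of positive control wells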
Active calls of the source: *; u = inconclusive; x = no result shown; + = active, no number.

SMILES	T cruzi growth-1	Pf Dd2 growth	C diff HTS	T cruzi growth-2	T cruzi growth-3	3T3 cytotox	3T3 cytotox 2
CO[C@H](CN(C)C(=O)Nc1ccc(Cl)cc1)[C@H](C)CN(Cc1ccccc1Cl)[C@H](C)CO	109*	-51	x	109*	63	u	60*
COc1ccc2c3c(n(C)c2c1)[C@H](CO)N(C(=O)C1CCOCC1)CC31CN(C(=O)C2CCOCC2)C1	x	-1	-4	x	x	x	x
CNC[C@@H]1Oc2cc(C#Cc3ccccc3)ccc2S(=O)(=O)N([C@H](C)CO)C[C@H]1C	x	-66	24	x	x	x	x
COC(=O)[C@H]1[C@H](CO)[C@H]2Cn3c(ccc(-c4ccc(F)cc4)c3=O)[C@H]2N1C(=O)C1CC1	73	6	-5	x	x	x	x
CC(C)C#Cc1ccc([C@@H]2[C@@H](C#N)N(C(=O)c3cccc(F)c3)[C@H]2CO)cc1	97*	-60	13	103*	81	10	32
C[C@H](CO)N1C[C@H](C)[C@@H](CN(C)C(=O)Nc2ccc(C(F)(F)F)cc2)Oc2cc(-c3ccncc3)ccc2S1(=O)=O	103*	-47	6	110*	87	13	48*
C[C@@H]1CN([C@@H](C)CO)C(=O)CCCn2cc(nn2)CO[C@@H]1CN(C)C(=O)Nc1cccc(F)c1	90	-20	-5	x	x	x	x
COc1ccc(NC(=O)N(C)C[C@@H]2Oc3ccc(NC(=O)NC(C)C)cc3C(=O)N([C@H](C)CO)C[C@@H]2C)cc1	x	-2	0	x	x	x	x
O=C(C[C@H]1CC[C@H]2[C@@H](COC[C@@H](O)CN2C(=O)c2ccccc2)O1)NCCCN1CCOCC1	17	-3	2	x	x	x	x
CCCNC(=O)N1[C@@H](CO)[C@H](c2ccccc2)[C@@H]1CNC(=O)c1ccccc1	u	-1	-10	23	-15	0	-4
Cc1cccc(-c2ccc([C@H]3[C@@H](CO)N4C(=O)CN(S(=O)(=O)c5cccc(F)c5)C[C@@H]34)cc2)c1	x	-18	63	x	x	x	x
C[C@H](CO)N1C[C@H](C)[C@@H](CN(C)S(=O)(=O)c2cccs2)OCCCC[C@H](C)Oc2ccc(NS(=O)(=O)c3cccs3)cc2C1=O	-30	9	1	x	x	x	x
C[C@H]1CCCCO[C@H](CN(C)C(=O)Nc2ccc(F)cc2)[C@@H](C)CN([C@@H](C)CO)C(=O)c2cc(NC(=O)Nc3ccc(F)cc3)ccc2O1	x	-58	x	x	x	x	x
C[C@H](NC(=O)C[C@H]1CC[C@@H](NC(=O)Cc2ccccn2)[C@H](CO)O1)c1ccccc1	19	5	x	x	x	x	x
C[C@H](CO)N1C[C@H](C)[C@H](CN(C)C)Oc2cc(/C=C/c3ccccc3)ccc2S1(=O)=O	9	-24	3	x	x	x	x
C[C@H](CO)N1C[C@H](C)[C@@H](CN(C)C)Oc2cc(-c3cccc(C(=O)N(C)C)c3)ccc2S1(=O)=O	59	5	1	x	x	x	x
COc1ccc(CN(C)C[C@H]2Oc3ccc(NS(=O)(=O)c4c(C)noc4C)cc3CC(=O)N([C@H](C)CO)C[C@@H]2C)cc1	106*	-28	8	83	50	2	15
C[C@@H]1CN([C@@H](C)CO)S(=O)(=O)c2ccc(-c3ccc(F)cc3)cc2O[C@@H]1CN(C)Cc1cccc(F)c1	52	-22	7	x	x	x	x
Cc1ccc(-c2ccc([C@H]3[C@H](CO)N4CCCCN(C(=O)Nc5cccc(F)c5)C[C@@H]34)cc2)cc1	106*	16	-99*	99*	u	118*	105*
O=C(C[C@H]1C=C[C@@H](NC(=O)C2CCC2)[C@H](CO)O1)NCCCN1CCOCC1	34	33	x	x	x	x	x
C[C@H](CO)N1C[C@H](C)[C@H](CN(C)C(=O)Nc2ccccc2)Oc2ncc(/C=C/c3ccccc3)cc2C1=O	97*	-69	-2	98*	65	36*	90*
C=CCN1Cc2ccccc2[C@H]2OC(c3ccc(OCCCO)cc3)=N[C@@]2(CCS(=O)(=O)c2ccccc2)C1=O	x	x	5	x	x	x	x
O=S(=O)(c1ccccc1F)N1CC[C@@H]2[C@H](CO)Nc3ccc(-c4ccc(F)cc4)cc3[C@@H]21	u	-12	-14	90	84	12	105*
C[C@@H]1CCCCO[C@@H](CN(C)S(=O)(=O)c2ccccc2)[C@@H](C)CN([C@H](C)CO)C(=O)c2cc(NC(=O)Nc3ccc(C(F)(F)F)cc3)ccc2O1	56	-71	10	x	x	x	x
Cc1cccc(S(=O)(=O)N2C[C@@H]3N[C@H](C2)C3c2ccc(-c3cncnc3)cc2)c1 (stereo partly specified)	x	-28	-3	x	x	x	x
SMILES	T cruzi growth-1	Pf Dd2 growth	C diff HTS	T cruzi growth-2	T cruzi growth-3	3T3 cytotox	3T3 cytotox 2
O=C(C[C@@H]1CC[C@@H]2[C@H](COC[C@@H](O)CN2Cc2ccccc2F)O1)NCc1ccccc1F	4	-8	-2	x	x	x	x
CCCC#Cc1ccc([C@H]2[C@@H](CO)N3CCCCN(CC4CCOCC4)C[C@H]23)cc1	124*	-53	-3	93	78	30	101*
O=C(c1cccc(F)c1)N1CCCCN2[C@@H](CO)[C@H](c3ccc(C#CC4(O)CCCC4)cc3)[C@@H]2C1	u	11	-7	92	84	6	u
COc1ccc(S(=O)(=O)N2CC[C@@H]3[C@H]2c2cc(-c4ccccc4F)ccc2N[C@@H]3CO)cc1	60	-4	-7	x	x	x	x
C[C@@H]1CN([C@H](C)CO)C(=O)c2cccc(NS(=O)(=O)c3cccs3)c2O[C@H]1CN(C)C(=O)Nc1ccc(C(F)(F)F)cc1	-68	-10	x	x	x	x	x
C[C@@H]1CN([C@@H](C)CO)C(=O)c2cc(NC(=O)Nc3ccc(C(F)(F)F)cc3)ccc2O[C@H]1CN(C)Cc1ccc(-c2ccccc2)cc1	104*	-42	13	102*	80	10	105*
N#C[C@H]1[C@@H](c2ccc(/C=C/c3ccccc3)cc2)[C@@H](CO)N1C(=O)C1CC1	u	41	3	106*	40	20	35*
C[C@@H]1CCCCO[C@@H](CN(C)S(=O)(=O)c2ccc(F)cc2)[C@H](C)CN([C@H](C)CO)C(=O)c2cc(NC(=O)Nc3ccc4c(c3)OCO4)ccc2O1	92	-73	3	x	x	x	x
CC(C)NC(=O)N1CC[C@@H]2[C@H]1c1cc(-c3cccc(F)c3)ccc1N(C)[C@H]2CO	75	-36	-6	x	x	x	x
C[C@@H]1CN([C@H](C)CO)C(=O)Cc2cc(NC(=O)Nc3ccccc3)ccc2O[C@H]1CN(C)C(=O)Nc1ccc(C(F)(F)F)cc1	21	-34	-10	x	x	x	x
CCCNC(=O)[C@H]1[C@H](CO)[C@H]2Cn3c(cccc3=O)[C@@H]1N2Cc1ccccc1	-27	x	2	x	x	x	x
Cc1ccc(S(=O)(=O)N2CC[C@@H]3[C@H](CO)Nc4ccc(-c5ccccc5F)cc4[C@@H]32)cc1	112*	-55	-6	102*	110*	40*	60*
